This is a sample that favours compounds with a hit; in the whole collection about 19% have one here.
HT1080 IDH1KD tx – toxicity to HT-1080 IDH1 knockdown cells (counter line) | HT-1080 IDH1 knockdown viability, ATP luminescence, 48 h | Potency, µM (series often up to 46.1 µM), inactives show at the highest dose activity, negative = toxicity, most hits filed as cytotoxic | 360,000 tested, 2% active;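 further: potency means the concentration at half of the fitted maximal effect; 0% = DMSO wells and -100% = cell-free medium wells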
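After a 2 h attachment period, IDH1KD HT-1080 cells took pin-transferred compound for 48 h at 37 °C; ATP-based luminescence after 10 min room-temperature reagent incubation reported viability.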
IL1B secr inh – inflammasome signaling inhibition, IL-1 beta readout; THP-1 LPS/ATP IL-1B secretion, AlphaLISA, 16 h; active compounds read low; activity change, % at 57.5 µM; 360,000 tested, 4.7% active; in the data active means activity change below about -50%; inconclusive means mostly about -30% to -49%
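THP-1 cells pretreated 1 hr with compounds (up to 57.5 uM final), then stimulated with LPS (250 ng/mL final) plus ATP (1.25 mM final); secreted IL-1B measured by AlphaLISA after 16 hr, decreased signal indicating inhibition.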
HT1080-NT tox – kills 2HG-producing HT-1080-NT fibrosarcoma cells | HT-1080-NT fibrosarcoma viability, CellTiter-Glo ATP luminescence, 48 h | AID 686970 | 360,000 tested, 1.6% active | Potency, µM (doses to about 46.1 µM), for the others: at the highest dose activity, negative = less viability, actives largely listed as cytotoxic;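 further: NT is the 2HG producing partner of a matched IDH1 knockdown line; potency means the concentration at half of the fitted maximal effect; 0% = DMSO-treated cells and -100% = media-only wells without cells; nearly all actives have a fitted effect of over 55% in size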
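Viability of the 2HG-overproducing fibrosarcoma line after 48 hours of compound exposure at 37 degrees C was determined by luminescence with CellTiter-Glo, and concentration-effect curves were then fitted and categorized.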
DT40 TDP1 no CPT – qHTS for Inhibitors of human tyrosyl-DNA phosphodiesterase 1 (TDP1): qHTS in cells in absence of CPT | Potency, µM (titrated, usually from 46.2 µM), inactives show at the top dose activity change, negative = growth inhibition, most hits filed as inhibitors | DT40 Tdp1-/- hTDP1 cells, no CPT, ATP luminescence, 48 h | 420,000 tested, 15% active; further: potency means the concentration at half of the fitted maximal effect; nearly all actives have a fitted effect of over 55% in size
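No-CPT arm: Tdp1-/-;hTDP1 DT40 cells (400/well) plus compounds, incubated ≥48 hr at 37 °C. Readout CellTiter-Glo luminescence.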
DT40 TDP1 CPT – growth inhibition of DT40 Tdp1-/-;hTDP1 cells with camptothecin (screen for TDP1 inhibitors); chicken DT40 Tdp1-/-;hTDP1 cells + 20 nM CPT, ATP luminescence, 48 h; Potency, µM (highest dose often 46.2 µM), without a hit: top-dose activity change, negative = growth inhibition, most hits filed as inhibitors; 420,000 tested, 12% active; AID 686979; further: potency means the concentration at half of the fitted maximal effect; nearly all actives have a fitted effect of over 55% in size
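Cell growth measured by CellTiter-Glo luminescence after a minimum 48 h, 37 C compound exposure with 20 nM CPT in Tdp1-knockout DT40 cells stably expressing hTDP1, seeded 400/well; qHTS titration format.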
Active calls of the source: *; i = inactive; ? = inconclusive; . = not tested or not shown. Unless noted, the call rests on the fitted dose curve; in most records, active means well fitted curve in the direction sought with a large enough effect; inconclusive means small, poorly fitted or top-dose-only effect, or another doubt; inactive means no such curve, though single readings can be large; an effect the other way counts as inactive or inconclusive. Unless noted, on the % scale 0 is the no-effect control and ±100 the full control effect.

SMILES	HT1080 IDH1KD tx	IL1B secr inh	HT1080-NT tox	DT40 TDP1 no CPT	DT40 TDP1 CPT
COc1cccc(CNS(=O)(=O)c2cc(Br)cc3c2N(C(C)=O)C(C)C3)c1 (stereo not given)	0.1%	-5.4	6.0%	?	-8.4%
CC(=O)SC1CC2=CC(=O)CC[C@@]2(C)C2CC[C@@]3(C)[C@@H](CC[C@@]34CCC(=O)O4)C12 (stereo not given in full)	.	.	.	16.4µM*	13µM*
Cc1ccc(NC(=O)CSc2nc3ccccc3c(=O)n2CCCN2CCCCC2)cc1C	?	0.0	-14.3%	?	25.9µM*
Nc1ccc(/C=C/c2nc3ccccc3s2)cc1	.	.	.	12.6µM*	11.2µM*
O=c1[nH]c2cc3c(cc2cc1CN(Cc1cccs1)Cc1nnnn1Cc1ccco1)OCCO3	10.6%	-23.8	10.0%	16.4µM*	14.6µM*
COc1ccccc1C(=O)O/N=C1/CCCc2c1ccc(OC)c2[N+](=O)[O-]	-6.5%	-21.3	-4.3%	?	-24.7%
Cc1cc(C)n2nc(C(=O)OCCOc3ccc(F)cc3)nc2n1	14.2%	-50.2*	23.3%	5.1%	-7.3%
COc1ccccc1C(=O)COC(=O)C1CCN(S(=O)(=O)c2ccccc2)CC1	5.7%	0.0	0.7%	7.9%	-24.7%
O=C(Nc1cc2cccc([N+](=O)[O-])c2oc1=O)c1cccs1	18.5%	0.0	-1.9%	8.1%	5.8%
O=C(O)c1ccc(-n2ncc3c2/C(=C/c2cccc([N+](=O)[O-])c2)CC3)cc1	6.0%	31.6	10.2%	?	16.4µM*
C/C(=C\c1ccco1)C1C(C#N)=C(N)Oc2n[nH]c(-c3ccccc3)c21 (stereo not given)	-0.2%	11.3	-3.0%	-23.2%	-23.9%
COc1ccc(CC(=O)N(CCC2=CCCCC2)c2c(N)n(Cc3ccccc3)c(=O)[nH]c2=O)cc1	-16.7%	-20.7	-2.1%	?	?
COc1cccc(C2=NN(C(C)=O)C(c3cn(-c4ccccc4)nc3-c3cccs3)C2)c1 (stereo not given)	.	.	.	13.0%	5.4%
CC(C)(C)c1csc(NC(=O)C2COc3ccccc3O2)n1 (stereo not given)	-9.7%	i	-0.6%	?	?
COc1ccccc1N=Nc1nc(-c2ccccc2)c(-c2ccccc2)[nH]1	?	-14.3	-17.1%	16.4µM*	18.4µM*
O=C(Nc1ccc(-c2cn3ccsc3n2)cc1)C1COc2ccccc2O1 (stereo not given)	?	-2.9	-24.1%	?	20.6µM*
CCOc1ccc(/C=N/NC(=O)c2ccccc2O)cc1CN1CC2CC(C1)c1cccc(=O)n1C2 (stereo not given)	?	6.3	0.0%	?	?
Cc1ccc(-c2cc(C(=O)N3CCN(S(=O)(=O)c4ccc(Br)s4)CC3)[nH]n2)c(C)c1	.	.	.	18.4µM*	11.6µM*
COc1ccccc1CNC(=O)COc1cc(=O)n(C)c2ccccc12	.	.	.	?	-28.2%
O=S(=O)(c1ccc(S(=O)(=O)N(Cc2ccccc2)Cc2ccco2)cc1)N1CCCC1	-17.8%	-8.3	-6.6%	?	14.6µM*
COc1ccc(S(=O)(=O)N(C)C[C@@H]2OCCCC[C@H](C)Oc3ccc(NC(=O)Nc4ccc(C(F)(F)F)cc4)cc3C(=O)N([C@H](C)CO)C[C@H]2C)cc1	-18.4%	-13.9	-16.0%	7.31µM*	19.2%
CC1=[N+](C)c2c(ccc3cccnc23)C1(C)C	?	-112.4*	?	1.84µM*	0.326µM*
O=C(NCc1ccccc1Cl)c1ccc(CSc2nc3ccncc3[nH]2)cc1	-17.1%	-75.8*	-4.0%	?	-8.9%
N#Cc1ccc(C23OCCN2CCn2nc4ccccc4c23)cc1 (stereo not given)	0.2%	43.3	7.6%	?	?
COc1ccc(-n2c(/C=C/c3cccc4ccccc34)nc3ccccc3c2=O)cc1Cl	.	.	.	20.6µM*	20.6µM*
SMILES	HT1080 IDH1KD tx	IL1B secr inh	HT1080-NT tox	DT40 TDP1 no CPT	DT40 TDP1 CPT
CCCNC(=O)Cn1c(-c2ccc(F)cc2)cc(C(=O)OCC)c1C	9.5%	-6.5	24.0%	0.6%	?
CCCn1c(NCc2ccccc2NS(=O)(=O)c2ccc(C)cc2)nc2ccccc21	?	11.4	?	16.4µM*	?
CCOc1ccc(S(=O)(=O)N2CCN(c3ccccc3)CC2)c2cccnc12	-2.3%	-1.4	-1.2%	-0.9%	-0.3%
Fc1cnc(N2CCc3ccccc32)nc1N1CCc2ccccc21	-3.1%	-13.6	-12.3%	?	?
COc1ccc(-n2c(/C=C/c3cccc(C(F)(F)F)c3)nc3ccccc3c2=O)cc1Cl	.	.	.	13µM*	8.2µM*
CN(c1ccc(C(=O)NCCSC(C)(C)C)cc1)S(=O)(=O)c1ccccc1	-12.3%	-9.7	-5.8%	?	?
O=C(O)c1ccc(B(O)O)cc1	.	.	.	?	-34.4%
CC(C)NC(=S)N/N=C1\CCCCc2ccccc21	-3.6%	12.0	9.5%	20.6µM*	?
O=C(NCc1ccc(Cl)cc1)c1cc2ccccc2o1	.	.	.	-5.6%	-21.8%
Cc1cccc(C)c1NC(=O)CN(C)C(=O)c1cccc(NS(=O)(=O)c2ccccc2)c1	-6.0%	-6.4	-1.7%	-16.2%	-7.7%
FC(F)Sc1ccc(-n2cc(-c3ccc(Cl)cc3)[n+]3c2CCC3)cc1	5.3%	-19.0	3.4%	8.2µM*	9.2µM*
COc1cc2cc(C(c3nnnn3Cc3ccc(F)cc3)N3CCCCCC3)c(=O)[nH]c2cc1OC (stereo not given)	?	-15.1	-3.5%	?	-19.6%
CCc1ccc(CNC(=O)c2cnc3sc(N(CC)CC)nn3c2=O)cc1	.	.	.	?	13µM*
CC(C)c1nn2c(=O)cc(COC(=O)c3cccc(NC(=O)c4cccs4)c3)nc2s1	.	.	.	-27.2%	-3.3%
O=C(CCN1C(=O)c2ccccc2C1=O)N1CCN(c2ccccn2)CC1	5.6%	-4.0	0.9%	-11.8%	0.2%
O=C(NCCCO)c1ccc(CSc2nc3ccccc3[nH]2)cc1	-0.8%	45.6	-16.7%	18.4µM*	?

Screening results from PubChem.
